The source of these data is PubChem BioAssay (EPA / NIEHS).

Active and inactive are the calls of the source. Rule for the calls: active = hit-call score of the fitted dose curve at least 0.9, where 1 is the maximum; inactive = score below 0.9.

A short description of assay [1]: ATG_E_Box_CIS: Attagene CIS-FACTORIAL HepG2 Assay for human Enhancer Box (E-box) (AID 2282936). As to conditions: HepG2 E-box cis-reporter transcription, actives raise or lower the signal. The procedure, abridged:
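DMSO served as negative control and baseline for bidirectional fitting. Human hepatoma HepG2 cells, transiently transfected with cis-reporter constructs, were dosed 24 h; reporter mRNA read by RT-PCR and capillary electrophoresis.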

The nature of assay [2]: ATG_M_61_CIS: Attagene CIS-FACTORIAL HepG2 Assay for M61 Transcription Factor (Internal Marker) (AID 2282937). As to conditions: HepG2 Attagene CIS-FACTORIAL M61 internal marker reporter; actives raise or lower the signal. In a few lines: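 Fluorescence from labelled cDNA fragments, separated by capillary electrophoresis, quantifies reporter induction. HepG2 cells bearing transiently transfected cis-promoter MRTUs were incubated with test chemical for 24 h; DMSO defined baseline for gain/loss fitting.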

Assay [3] in a line: ATG_EGR_CIS: Attagene CIS-FACTORIAL HepG2 Assay for human Early Growth Response 1 (EGR1) (AID 2282938). As to conditions: HepG2 Attagene CIS-FACTORIAL EGR reporter mRNA; actives raise or lower the signal. In a few lines:
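Cell-based multiplex transcription assay: HepG2 carrying transfected cis-element reporter units, 24 h chemical treatment. Fluorescence from capillary electrophoresis of RT-PCR products gives mRNA levels; fitting is bidirectional relative to DMSO.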

A short description of assay [4]: ATG_M_19_CIS: Attagene CIS-FACTORIAL HepG2 Assay for M19 Transcription Factor (Internal Marker) (AID 2282939). Conditions: HepG2 Attagene CIS-FACTORIAL M19 internal marker reporter; actives raise or lower the signal. In a few lines:
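HepG2 cells transiently transfected with cis-regulated multiplexed reporter units, dosed 24 h. Reporter mRNA quantified by RT-PCR and capillary electrophoresis; internal background marker fitted bidirectionally versus DMSO.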

Assay [5] is described as follows: ATG_Ets_CIS: Attagene CIS-FACTORIAL HepG2 Assay for human Erythroblast Transformation Specific (ETS) (AID 2282941). As to conditions: HepG2 ETS cis-reporter transcription, actives raise or lower the signal. The procedure, abridged:
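HepG2 cells transfected with multiple cis-regulated reporter units measuring endogenous ETS-driven transcription, 24 h after dosing. Reporter mRNA quantified by RT-PCR with capillary electrophoresis; bidirectional fit relative to DMSO.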

Assay [6] has as its target Hepatocyte nuclear factor 3-beta (Homo sapiens) (UniProt Q9Y261). The experiment in a line: ATG_FoxA2_CIS: Attagene CIS-FACTORIAL HepG2 Assay for human Forkhead box A2 (FOXA2) (AID 2282942). As to conditions: HepG2 cis-reporter transcription factor activity, 24 h; actives raise or lower the signal. In a few lines: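 In transiently transfected human HepG2 cells, promoter-driven reporter mRNA levels after 24 h chemical exposure are determined via RT-PCR with capillary electrophoresis. DMSO serves as baseline for bidirectional fitting.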

The nature of assay [7]: ATG_FoxO_CIS: Attagene CIS-FACTORIAL HepG2 Assay for human Forkhead box O (FoxO) (AID 2282943). Conditions: HepG2 Attagene cis-reporter, FoxO element, mRNA; actives raise or lower the signal. The procedure, abridged: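 Endogenous transcription factor activity read from multiplexed cis-promoter reporter transcripts in transiently transfected HepG2, 24 h after dosing. Reporter RNA measured via RT-PCR plus capillary electrophoresis of FAM-labeled products; gain or loss relative to DMSO.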

Assay [8] can be described thus: ATG_GATA_CIS: Attagene CIS-FACTORIAL HepG2 Assay for human GATA Binding Protein (AID 2282944). Conditions: HepG2 GATA cis-element reporter, Attagene multiplex mRNA; actives raise or lower the signal. In a few lines:
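HepG2 cells transiently transfected with multiplexed cis-element reporter units measure endogenous GATA activity; after 24 h compound exposure, reporter mRNA quantified by RT-PCR and capillary electrophoresis. Changes fitted in both directions vs DMSO.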

A short description of assay [9]: ATG_GLI_CIS: Attagene CIS-FACTORIAL HepG2 Assay for human Zinc Finger Protein GLI1 (AID 2282945). Conditions: HepG2, Attagene cis-factorial reporter mRNA, GLI element; actives raise or lower the signal. The procedure, abridged:
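Bidirectional curve fits relative to DMSO, using reporter mRNA levels from RT-PCR plus capillary electrophoresis. Cells were HepG2 transiently carrying cis-regulated reporter constructs, harvested 24 h after dosing.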

In assay [10] the target is Bile acid receptor (Homo sapiens) (UniProt Q96RI1). The experiment in a line: ATG_IR1_CIS: Attagene CIS-FACTORIAL HepG2 Assay for human Nuclear Receptor Subfamily 1 Group H Member 4 (NR1H4), IR1 submotif (AID 2282946). As to conditions: IR1 reporter transcription, actives raise or lower the signal. The procedure, abridged:
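Cells (human HepG2) carry transiently transfected cis-promoter reporter transcription units. Compounds are incubated 24 h, total RNA is reverse-transcribed and amplified, and labelled fragments are resolved by capillary electrophoresis. Curves use DMSO as baseline.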

Assay [11] can be described thus: ATG_ISRE_CIS: Attagene CIS-FACTORIAL HepG2 Assay for human Interferon Regulatory Factor 1 (IRF1) binding to an Interferon-Stimulated Response Element (ISRE) (AID 2282948). Conditions: HepG2 ISRE cis-reporter (Attagene), mRNA transcription readout; actives raise or lower the signal. The procedure, abridged: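 Transiently transfected HepG2 cells carrying cis-element reporter units, dosed 24 hours. Reporter mRNA quantified by RT-PCR, fluorescent primer extension, HpaI digestion and capillary electrophoresis. Bidirectional fitting relative to DMSO.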

A short description of assay [12]: ATG_M_32_CIS: Attagene CIS-FACTORIAL HepG2 Assay for M32 Transcription Factor (Internal Marker) (AID 2282949).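 Note: background control marker of the multiplexed CIS panel rather than a real target.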 As to conditions: HepG2 Attagene cis-factorial M32 reporter, mRNA; actives raise or lower the signal. The procedure, abridged: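 Following 24 h chemical exposure of HepG2 cells transiently expressing cis-promoter reporter constructs, reporter transcript levels were determined by RT-PCR with fluorescent labelling and capillary electrophoresis, then fitted bidirectionally against DMSO.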

A short description of assay [13]: ATG_M_06_CIS: Attagene CIS-FACTORIAL HepG2 Assay for M06 Transcription Factor (Internal Marker) (AID 2282950). As to conditions: HepG2 Attagene CIS-FACTORIAL M06 internal marker reporter; actives raise or lower the signal. The procedure, abridged: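 Internal background marker within multiplexed cis-reporter HepG2 system. Cells transiently transfected, dosed 24 h; reporter mRNA measured by RT-PCR, HpaI digestion and capillary electrophoresis. Bidirectional fit relative to DMSO.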

The target of assay [14] is Hepatocyte nuclear factor 6 (Homo sapiens) (UniProt Q9UBC0). As to the kind of experiment: ATG_HNF6_CIS: Attagene CIS-FACTORIAL HepG2 Assay for human Hepatocyte Nuclear Factor 6 (HNF6) (AID 2282952). As to conditions: HepG2 Attagene cis-factorial HNF6 reporter transcription; actives raise or lower the signal. The procedure, abridged: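 HepG2 cells transiently transfected with cis-element-driven multiplexed reporter units measuring endogenous transcription factor activity. After 24 h exposure, reporter mRNA quantified by RT-PCR, FAM-labelled fragments and capillary electrophoresis; bidirectional fitting versus DMSO.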

The target in assay [15] is Heat shock factor protein 1 (Homo sapiens) (UniProt Q00613). The experiment in a line: ATG_HSE_CIS: Attagene CIS-FACTORIAL HepG2 Assay for human Heat Shock Transcription Factor 1 (HSE) (AID 2282953). Conditions: HepG2 HSE cis-reporter, Attagene RNA transcription; actives raise or lower the signal. In a few lines: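 HepG2 cells transfected with cis-promoter reporter units sensing endogenous transcription factor activity; reporter mRNA quantified 24 h post-dose by RT-PCR and capillary electrophoresis of 6-FAM-labelled products. Bidirectional fitting against DMSO.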

The nature of assay [16]: ATG_MRE_CIS: Attagene CIS-FACTORIAL HepG2 Assay for human Metal Responsive Element (MRE) (AID 2282954). As to conditions: HepG2 MRE cis-reporter transcription, Attagene multiplex; actives raise or lower the signal. The procedure, abridged:
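After a 24 h chemical exposure, transiently transfected HepG2 cells yield RNA whose reporter sequences are amplified, FAM-labelled and sized by capillary electrophoresis. Curves are fitted bidirectionally relative to DMSO.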

Assay [17] can be described thus: ATG_ERE_CIS: Attagene CIS-FACTORIAL HepG2 Assay for Estrogen Response Element (ERE) (AID 2282940). As to conditions: HepG2 ERE cis-reporter, Attagene RNA transcript; actives raise or lower the signal. In a few lines:
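HepG2 cells transiently transfected with multiplexed cis-element reporter units, measuring endogenous transcription factor activity; ERE reporter mRNA quantified after 24 h exposure by RT-PCR, fluorescent labelling, HpaI digestion and capillary electrophoresis. Bidirectional change versus DMSO.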

A short description of assay [18]: ATG_GRE_CIS: Attagene CIS-FACTORIAL HepG2 Assay for human Glucocorticoid Response Elements (GRE) (AID 2282947). As to conditions: HepG2 GRE cis-reporter, Attagene multiplex mRNA; actives raise or lower the signal. The procedure, abridged: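 Assay uses human hepatoma HepG2 cells transfected with cis-promoter reporter units, exposed 24 h. mRNA from reporters detected by RT-PCR plus capillary electrophoresis; DMSO serves as negative control and baseline.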

Assay [19] has as its target Hypoxia-inducible factor 1-alpha (Homo sapiens) (UniProt Q16665). The experiment in a line: ATG_HIF1a_CIS: Attagene CIS-FACTORIAL HepG2 Assay for human Hypoxia Inducible Factor 1 (HIF1A) (AID 2282951). Conditions: HepG2 Attagene cis-factorial HIF1a reporter transcription; actives raise or lower the signal. The procedure, abridged: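 In this multiplexed cell assay, HepG2 cells bearing transfected cis reporters are dosed for 24 h and reporter mRNA is read by RT-PCR plus capillary electrophoresis; signal increases and decreases are both scored against DMSO.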

Assay [20] is described as follows: ATG_PBREM_CIS: Attagene CIS-FACTORIAL HepG2 Assay for human Phenobarbital-responsive Enhancer Module (PBREM) (AID 2282955). As to conditions: HepG2 PBREM cis-reporter, Attagene multiplexed transcription; actives raise or lower the signal. The procedure, abridged:
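After a 24 h incubation with test chemical, transfected HepG2 cells yield total RNA; reporter-specific RT-PCR products are fluorescently labelled, HpaI-digested and resolved by capillary electrophoresis against ROX size standards.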

Chain of Hepatocyte nuclear factor 3-beta (Homo sapiens) (Q9Y261 whole entry, looked up): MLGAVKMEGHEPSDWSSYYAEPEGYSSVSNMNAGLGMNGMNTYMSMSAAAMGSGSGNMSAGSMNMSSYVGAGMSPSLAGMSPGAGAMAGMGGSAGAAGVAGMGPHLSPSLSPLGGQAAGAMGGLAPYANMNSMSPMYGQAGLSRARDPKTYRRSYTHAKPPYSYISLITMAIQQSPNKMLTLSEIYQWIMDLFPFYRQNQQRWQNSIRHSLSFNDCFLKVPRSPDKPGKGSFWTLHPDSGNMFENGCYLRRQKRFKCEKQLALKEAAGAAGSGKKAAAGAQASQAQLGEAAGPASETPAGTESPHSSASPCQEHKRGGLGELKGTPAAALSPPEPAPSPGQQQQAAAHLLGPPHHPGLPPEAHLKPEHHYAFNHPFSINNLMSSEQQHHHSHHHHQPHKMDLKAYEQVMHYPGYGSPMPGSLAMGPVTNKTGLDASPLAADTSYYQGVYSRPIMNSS
Chain of Hepatocyte nuclear factor 6 (Homo sapiens) (Q9UBC0 whole entry, looked up, the tested form may be a part): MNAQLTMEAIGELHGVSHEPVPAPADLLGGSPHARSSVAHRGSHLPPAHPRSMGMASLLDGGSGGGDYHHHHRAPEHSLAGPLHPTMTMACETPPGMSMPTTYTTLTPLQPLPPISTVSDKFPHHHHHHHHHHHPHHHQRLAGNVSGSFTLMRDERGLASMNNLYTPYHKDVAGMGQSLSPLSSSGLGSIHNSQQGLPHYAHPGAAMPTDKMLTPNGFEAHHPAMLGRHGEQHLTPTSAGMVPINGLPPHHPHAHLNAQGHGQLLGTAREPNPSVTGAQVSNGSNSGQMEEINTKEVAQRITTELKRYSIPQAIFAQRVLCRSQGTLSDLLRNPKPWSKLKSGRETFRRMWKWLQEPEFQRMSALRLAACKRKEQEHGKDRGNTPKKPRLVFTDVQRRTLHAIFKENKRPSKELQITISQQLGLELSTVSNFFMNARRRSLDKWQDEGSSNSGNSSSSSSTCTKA
Chain of Heat shock factor protein 1 (Homo sapiens) (Q00613 whole entry, looked up): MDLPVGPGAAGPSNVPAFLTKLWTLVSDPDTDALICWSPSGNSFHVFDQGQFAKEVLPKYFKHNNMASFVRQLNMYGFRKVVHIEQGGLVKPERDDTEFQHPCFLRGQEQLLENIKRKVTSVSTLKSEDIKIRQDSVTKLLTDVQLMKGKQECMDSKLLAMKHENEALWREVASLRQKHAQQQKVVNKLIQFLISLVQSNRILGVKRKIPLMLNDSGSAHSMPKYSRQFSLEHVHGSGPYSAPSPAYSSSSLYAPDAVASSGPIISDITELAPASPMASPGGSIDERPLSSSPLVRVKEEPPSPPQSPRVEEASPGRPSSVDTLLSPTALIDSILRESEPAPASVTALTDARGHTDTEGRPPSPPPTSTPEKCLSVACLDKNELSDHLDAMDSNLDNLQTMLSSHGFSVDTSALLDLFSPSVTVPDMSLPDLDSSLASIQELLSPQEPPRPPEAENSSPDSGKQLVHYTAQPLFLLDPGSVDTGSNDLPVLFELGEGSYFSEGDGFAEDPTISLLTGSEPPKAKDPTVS
Chain of Bile acid receptor (Homo sapiens) (Q96RI1 whole entry, looked up, the tested form may be a part): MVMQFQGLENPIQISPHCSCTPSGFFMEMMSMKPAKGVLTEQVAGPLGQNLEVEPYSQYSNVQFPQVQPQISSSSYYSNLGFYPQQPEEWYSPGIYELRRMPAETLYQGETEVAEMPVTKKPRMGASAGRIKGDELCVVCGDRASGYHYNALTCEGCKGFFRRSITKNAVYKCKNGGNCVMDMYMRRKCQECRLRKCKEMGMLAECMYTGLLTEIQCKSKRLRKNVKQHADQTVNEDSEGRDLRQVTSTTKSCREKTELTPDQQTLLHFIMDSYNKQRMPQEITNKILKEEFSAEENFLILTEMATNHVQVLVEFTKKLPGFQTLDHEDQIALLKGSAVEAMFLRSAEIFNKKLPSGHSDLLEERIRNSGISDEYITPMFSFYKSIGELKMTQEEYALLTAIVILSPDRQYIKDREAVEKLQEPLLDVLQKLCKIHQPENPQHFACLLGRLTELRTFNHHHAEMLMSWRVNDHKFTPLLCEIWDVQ
Chain of Hypoxia-inducible factor 1-alpha (Homo sapiens) (Q16665 whole entry, looked up): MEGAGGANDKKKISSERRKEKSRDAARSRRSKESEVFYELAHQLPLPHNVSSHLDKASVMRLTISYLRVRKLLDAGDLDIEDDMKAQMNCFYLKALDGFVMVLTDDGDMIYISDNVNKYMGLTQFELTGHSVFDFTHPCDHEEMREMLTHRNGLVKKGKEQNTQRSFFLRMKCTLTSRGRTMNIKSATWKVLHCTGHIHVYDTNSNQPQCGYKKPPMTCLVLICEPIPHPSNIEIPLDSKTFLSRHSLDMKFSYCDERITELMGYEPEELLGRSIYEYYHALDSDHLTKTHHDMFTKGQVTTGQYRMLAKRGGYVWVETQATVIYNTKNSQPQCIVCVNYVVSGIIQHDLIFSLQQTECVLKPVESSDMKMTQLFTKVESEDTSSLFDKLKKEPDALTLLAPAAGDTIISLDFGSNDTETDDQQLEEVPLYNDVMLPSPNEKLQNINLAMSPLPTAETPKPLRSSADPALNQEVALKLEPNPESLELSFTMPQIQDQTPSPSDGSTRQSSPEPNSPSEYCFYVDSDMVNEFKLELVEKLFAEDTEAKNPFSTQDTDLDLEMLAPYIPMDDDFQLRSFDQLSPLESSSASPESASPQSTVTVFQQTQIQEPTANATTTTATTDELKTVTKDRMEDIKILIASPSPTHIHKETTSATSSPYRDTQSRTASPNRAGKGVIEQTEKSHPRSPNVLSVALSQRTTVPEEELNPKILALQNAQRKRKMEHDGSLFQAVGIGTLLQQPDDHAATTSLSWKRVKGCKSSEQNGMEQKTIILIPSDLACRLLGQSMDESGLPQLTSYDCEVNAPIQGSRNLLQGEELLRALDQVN

Turning to `C[Si](Cn1cncn1)(c1ccc(F)cc1)c1ccc(F)cc1`, the AC50 – broadly, the concentration at which the activity in the assay is half-maximal – was 83.2 µM (active) in [1]; 50 µM (active) in assay [3]; 69 µM (active) in assay [10]; 35.4 µM (active) in assay [12]; 85.6 µM (active) in assay [15]; 63.2 µM (active) in assay [16]. For the same molecule, the outcome in [2], in assay [4], in [5], in [6], in [7] and in assay [8] was inactive. Moreover, the molecule was classed as inactive in [9], in assay [11], in [13] and in assay [14].

Regarding `Nc1c(Cl)cc([N+](=O)[O-])cc1Cl`, the result in [1], in assay [2], in assay [3], in assay [4], in [5] and in assay [7] was inactive. The molecule was classed as inactive in assay [8], in assay [9], in assay [10], in [12], in assay [13] and in assay [19]. Besides, the outcome in assay [14], in [15] and in assay [20] was inactive. In addition, the half-maximal activity concentration (AC50) is 28.2 µM (active) in [17], 76.1 µM (active) in [6], 86.3 µM (active) in [18] and 64.6 µM (active) in [16].

As to `CNC(=O)Oc1cccc2c1OC(C)(C)O2`, the result in assay [1], in assay [2], in assay [3], in assay [4], in [6] and in [7] was inactive. The molecule was called inactive in assay [8], in assay [9], in assay [10], in assay [18], in assay [12] and in assay [13]. Besides, the molecule was called inactive in [14], in assay [15] and in assay [20]. Besides, the AC50 is 29.5 µM (active) in [17], 75.9 µM (active) in [5] and 67.7 µM (active) in assay [16].

Turning to `C=C(C)[C@H]1Cc2c(ccc3c2O[C@@H]2COc4cc(OC)c(OC)cc4[C@@H]2C3=O)O1`, the result in assay [1], in assay [2], in assay [3], in assay [4], in assay [5] and in [6] was inactive. Further, the molecule was called inactive in [7], in [9], in assay [10], in assay [18], in assay [11] and in assay [12]. Also, the outcome in assay [13], in assay [14] and in [15] was inactive. The AC50 in assay [8] is 1.21 µM (active); in assay [16], 0.0899 µM (active); in assay [20], 0.0505 µM (active).
